Records with an inconclusive call do not appear. Calls of active or inactive are those of the source. Calls come from the whole dose curve.

Peroxisome proliferator-activated receptor delta (Homo sapiens), sequence (Q03181 whole entry, looked up): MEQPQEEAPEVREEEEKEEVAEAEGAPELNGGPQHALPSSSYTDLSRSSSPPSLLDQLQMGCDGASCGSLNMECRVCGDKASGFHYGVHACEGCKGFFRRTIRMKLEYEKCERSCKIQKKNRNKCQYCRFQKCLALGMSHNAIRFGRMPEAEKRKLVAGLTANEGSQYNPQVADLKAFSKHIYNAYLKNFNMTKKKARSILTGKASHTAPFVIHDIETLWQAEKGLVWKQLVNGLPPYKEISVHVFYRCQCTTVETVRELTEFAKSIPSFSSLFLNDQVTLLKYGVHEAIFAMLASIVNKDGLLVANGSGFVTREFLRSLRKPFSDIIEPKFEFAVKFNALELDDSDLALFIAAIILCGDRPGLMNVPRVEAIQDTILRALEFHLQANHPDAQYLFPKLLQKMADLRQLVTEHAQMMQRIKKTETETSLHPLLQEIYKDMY

The experiment deals with Peroxisome proliferator-activated receptor delta (Homo sapiens) (UniProt Q03181). Briefly: qHTS assay for small molecule agonists of peroxisome proliferator-activated receptor delta signaling (AID 588534). The conditions noted are these: HEK293T PPARdelta-UAS-bla, beta-lactamase ratio, 18 h; series mostly up to 76.7 µM. The method in brief:
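Agonist-mode beta-lactamase reporter readout (CCF4 dye, 2 h at RT) after 18 h at 37 °C exposure to a titration; Hill-equation fitting gave EC50 and maximal response.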
Take `CC(C)(C)OCC1CO1` (centres undefined): the result was inactive.
In the case of `C/C=C\c1ccc(OC)cc1`, the result was inactive.
Turning to `COCCO`, the outcome was inactive.
With `CCNC(=S)NCC`, the result was inactive.
On to `O=[N+]([O-])c1ccc2c(c1)Cc1ccccc1-2`, for which the result was inactive.
Take `Nc1ccc(N)c2c1C(=O)c1c(N)ccc(N)c1C2=O`: the outcome was inactive.
On to `CC1=CC(C)(C)Nc2ccccc21`, for which the result was inactive.
Consider `COc1c(Cl)ccc(Cl)c1C(=O)O`, for which the result was inactive.
With `OCCC(F)(F)C(F)(F)C(F)(F)C(F)(F)C(F)(F)C(F)(F)C(F)(F)C(F)(F)F`, the result was inactive.
As for `CO[Si](CCCNCCN)(OC)OC`, the result was inactive.
As to `C=C(C)C(=O)OCCCCCCCCCC`, the result was inactive.
`CCCCOCCOCCOC(C)=O`: the result was inactive.
`O=C=NC1CCC(CC2CCC(N=C=O)CC2)CC1` (centres undefined): the outcome was inactive.
Regarding `CC(=O)OCc1ccco1`, the outcome was inactive.
The result for `Cc1ccc(S(=O)(=O)Oc2ccc(N=Nc3ccc(-c4ccc(N=Nc5c(O)ccc6cc(S(=O)(=O)O)cc(S(=O)(=O)O)c56)c(C)c4)cc3C)cc2)cc1` reads “inactive”; that for `ClCCCl`, “inactive”; that for `C=CC(=O)NC(C)(C)CS(=O)(=O)O`, “inactive”.
For the compound `C[C@]12CC[C@@H]3c4ccc(O)cc4CC[C@H]3[C@@H]1CC[C@H]2O`, the result was inactive.
The result for `CCOC(=O)COc1cc(-n2ncc(C(F)(F)F)c(C)c2=O)c(F)cc1Cl` reads “inactive”.
Take `O=C(O)c1cccc(Cl)c1Cl`: the result was inactive.
With `OC1CCCCC1` the entry was “inactive”; with `CC(C)(O)CCC(C)(C)O`, “inactive”; with `COC(=O)CS`, “inactive”.
In the case of `Clc1cc(Cl)c(Cl)cc1Cl`, the result was inactive.
In the case of `Cc1cc(Nc2ccc(O)cc2)ccc1N`, the result was inactive.
With `ClCCl` the entry was “inactive”; with `CO[Si](OC)(OC)c1ccccc1`, “inactive”.
With `CC(=O)C1(C)CC2=C(CCCC2(C)C)CC1C` (centres undefined), the outcome was inactive.
As for `CCCCCCCCC/C=C/CC1CC(=O)OC1=O` (centres undefined), the outcome was inactive.
As to `CC1(C)CC(OC(=O)CCCCCCCCC(=O)OC2CC(C)(C)NC(C)(C)C2)CC(C)(C)N1`, the outcome was inactive.
As for `Nc1ccccc1S(=O)(=O)O`, the outcome was inactive.
With `CCOC(=O)C1OC1c1ccccc1` (centres undefined), the result was inactive.
For `Nc1ccc2c(c1)C(=O)c1ccccc1C2=O`, the outcome was inactive.
The result for `C1CCC2OC2C1` (centres undefined) reads “inactive”.
With `CCCC/C=C\CCCCCCCCO`, the result was inactive.
For the compound `OCCNCCO`, the outcome was inactive.
With `NC(=O)c1cccc([N+](=O)[O-])c1` the entry was “inactive”; with `OC1CCCC1`, “inactive”.
Turning to `Cc1ccccc1C=O`, the result was inactive.
